In PubChem BioAssay AID2284200 (EPA ToxCast):
The source made the active and inactive calls. How the source made its calls: active means hit-call score of the fitted dose curve at least 0.9, where 1 is the maximum; inactive means score below 0.9.

experiment: ERF_TW_NR_rI2: Eurofins (ERF) Radioligand Binding LeadHunter Assay for rat Imidazoline I2 Central Antagonism
Procedure: ERF_TW_NR_rI2 is a biochemical, single-readout assay that uses extracted gene-proteins in a cell-free assay. Measurements were taken 0.5 hour after chemical dosing in a 96-well plate. See Imidazoline I2, Central Rat Binding (Antagonist Radioligand) Assay, Panlabs.ERF_TW_NR_rI2 is an assay component calculated from the ERF_TW_NR_rI2 assay. It is designed to measure radioligand binding using a type of binding reporter as detected by scintillation counting with radiometry technology.Data from the assay component ERF_TW_NR_rI2 was analyzed at the assay endpoint, ERF_TW_NR_rI2, in the positive analysis fitting direction relative to DMSO as the negative control and baseline of activity. Using a type of binding reporter, loss-of-signal activity can be used to understand changes in radioligand binding as they relate to gene NISCH (homolog). To generalize the intended target to other relatable targets, this assay endpoint is annotated to the oxidoreductase intended target family, where the subfamily is imidazoline receptor.
Brains (except cerebella) of male Wistar derived rats weighing 175 +/- 25 g are used to prepare imidazoline I2 receptors in modified Tris-HCl buffer pH 7.4. A 15 mg aliquot is incubated with 2 nM [3H] Idazoxan for 30 minutes at 25C. […] Membranes are filtered and washed, the filters are then counted to determine [3H] […]

| Structure (SMILES) | outcome |
| --- | --- |
| COc1cc(CCC(=O)CC(=O)CCc2ccc(O)c(OC)c2)ccc1O | inactive |
